Laboratory results as given in PubChem BioAssay.
Active and inactive are the calls of the source.

Tests used:
[1] = tested on: Plasmodium falciparum Sir2 (PF13_0152, Sir2A); experiment: pfSir2 binders on small-molecule microarrays, primary screen, biochemical, small-molecule microarray, 635 nm fluorescence (AID 1098); details: small-molecule microarray binding, fluorescence 635 nm; higher = more signal;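 further: score merges spot fluorescence intensity with its signal-to-noise ratio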
[2] = small-molecule microarray binders of probe aDKK1, primary screen, biochemical, biotinylated probe, 635/667 nm fluorescence (AID 1099); details: higher = more signal;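 further: score merges 667nm spot fluorescence with signal to noise across triplicate slides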
[3] = small-molecule microarray binders of probe aCHRDL2, primary screen, biochemical, biotinylated probe, 635/667 nm fluorescence (AID 1100); details: higher = more signal
[4] = splicing luciferase reporter signal modulators, primary screen, spliceosome inhibition project, cell-based, HEK293, splice +/- reporter (AID 1101); details: luminescence, 24 h, higher = more signal, called active from +8 up or from −8 down;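 further: HEK293 cells carrying a splicing-competent luciferase reporter gene; test concentration not given here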
[5] = molecular target: Fibroblast growth factor 10 (Homo sapiens) (UniProt O15520); experiment: FGF10 binders on small-molecule microarrays, primary screen, biochemical, small-molecule microarray, 635 nm fluorescence (AID 1102); details: FGF10 binding, fluorescence 635 nm, higher = more signal
[6] = tested on: glycogen synthase kinase-3 (GSK3A per assay name; protocol says GSK3B); experiment: GSK3 binders on small-molecule microarrays, primary screen, biochemical, small-molecule microarray, 635 nm fluorescence, GSK3A (AID 1103); details: small-molecule microarray binding, fluorescence 635 nm; higher = more signal; further: the record names both GSK3A and GSK3B
[7] = molecular target: Epidermal growth factor receptor (Homo sapiens) (UniProt P00533); experiment: EGFR binders on small-molecule microarrays, primary screen, biochemical, small-molecule microarray, 635 nm fluorescence (AID 1104); details: EGFR binding, higher = more signal;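 further: score merges 667 nm emission intensity with spot signal to noise over triplicate slides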
[8] = molecular target: Follistatin-related protein 3 (Homo sapiens) (UniProt O95633); experiment: FSTL3 binders on small-molecule microarrays, primary screen, biochemical, small-molecule microarray, 635 nm fluorescence (AID 1105); details: FSTL3 binding, higher = more signal;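 further: score merges emission near 667 nm and signal to noise per printed spot across three slides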
[9] = molecular target: Dickkopf-related protein 1 (Homo sapiens) (UniProt O94907); experiment: DKK1 binders on small-molecule microarrays, primary screen, biochemical, small-molecule microarray, 635 nm fluorescence scan (AID 1106); details: DKK1 binding, higher = more signal;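 further: score merges emission near 667 nm with signal to noise over three replicate slides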
[10] = tested on: Inhibin beta A chain (activin A); experiment: INHBA (activin A) binders on microarrays, primary screen, biochemical, small-molecule microarray, 635 nm fluorescence scan (AID 1107); details: small-molecule microarray binding, higher = more signal;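 further: mouse activin A protein probed at 4.33 µg/mL on printed slides; score merges bound-protein fluorescence near 667 nm with spot signal-to-noise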
[11] = tested on: Human papillomavirus type 1a protein E7 (residues 44-93); experiment: HPV1a E7 fragment binders on microarrays, primary screen, biochemical, small-molecule microarray, residues 44-93, 635 nm fluorescence (AID 1108); details: small-molecule microarray binding, fluorescence 635 nm; higher = more signal;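 further: E7 fragment applied at 1 µg/mL in TBST for 1 h at 4 C; score combines spot fluorescence with its signal to noise ratio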
[12] = modulators of HCV replicon luciferase signal, primary screen, HCV replication inhibitor project, Huh7 cells, luciferase reporter (AID 1109); details: 48 h, higher = more signal;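 further: huh7 hepatoma cells harbouring a luciferase neomycin HCV replicon reporter; luciferase luminescence as measure of HCV replicon replication; test concentration not given here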
[13] = molecular target: Left-right determination factor 2 (Homo sapiens) (UniProt O00292); experiment: LEFTY2 binders on small-molecule microarrays, primary screen, biochemical, small-molecule microarray, 635 nm fluorescence scan (AID 1110); details: LEFTY2 binding, higher = more signal
[14] = molecular target: Calmodulin-1 (Homo sapiens) (UniProt P0DP23); experiment: CALM1 binders on microarrays, EGTA buffer, profiling panel, biochemical, small-molecule microarray, Cy5-labelled CALM1 (AID 1111); details: Cy5-CALM1 binding fluorescence, higher = more signal;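 further: labelled calmodulin applied in Tris saline Tween buffer holding calcium plus EGTA and DTT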
[15] = molecular target: Calmodulin-1 (Homo sapiens) (UniProt P0DP23); experiment: calcium-bound CALM1 binders on microarrays, profiling panel, artefact control for SMM control-protein annotation, biochemical, small-molecule microarray, Cy5-labelled CALM1, plus calcium (AID 1112); details: Cy5-CALM1 binding fluorescence, higher = more signal;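 further: score merges spot fluorescence with signal to noise from triplicate slides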
[16] = small-molecule microarray binders of probe aWnt5a, primary screen, biochemical, biotinylated probe, 635/667 nm fluorescence (AID 1113); details: higher = more signal;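 further: score merges 667 nm fluorescence intensity with signal-to-noise per printed feature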
[17] = small-molecule microarray binders of probe aShh, primary screen, biochemical, biotinylated probe, 635/667 nm fluorescence (AID 1114); details: higher = more signal;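 further: probe is biotin-labelled aShh protein from a stem cell growth factor screen; measures binding of labelled protein to compounds printed on the slide; score merges feature fluorescence at 667 nm with signal-to-noise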
[18] = small-molecule microarray binders of probe aNog, primary screen, biochemical, biotinylated probe, 635/667 nm fluorescence (AID 1115); details: higher = more signal;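 further: probe is biotinylated aNog protein used at 0.15 µg/mL for 1 h at 4 C; z-score combines 667 nm fluorescence of each spot with its signal to noise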
[19] = molecular target: Torsin-1A-interacting protein 1 (Homo sapiens) (UniProt Q5JTV8); experiment: LAP1 binders from COS7 cell lysate, primary screen, small-molecule microarray, 635/667 nm fluorescence (AID 1116); details: COS7-hLAP1 lysate binding, 635 nm fluorescence, higher = more signal
[20] = molecular target: Alpha-bungarotoxin (Bungarus multicinctus) (UniProt P60615); experiment: alpha-bungarotoxin binders on microarray, profiling panel, artefact control for SMM control protein annotation, biochemical, small-molecule microarray, Alexa647 label, 635/667 nm fluorescence (AID 1117); details: alpha-BTX-A647 binding fluorescence, higher = more signal
Sequence of Alpha-bungarotoxin (Bungarus multicinctus) (P60615 whole entry, looked up): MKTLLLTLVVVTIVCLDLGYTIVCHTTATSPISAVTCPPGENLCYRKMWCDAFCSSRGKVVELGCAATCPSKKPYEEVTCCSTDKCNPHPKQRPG

Sequence of Fibroblast growth factor 10 (Homo sapiens) (O15520 whole entry, looked up): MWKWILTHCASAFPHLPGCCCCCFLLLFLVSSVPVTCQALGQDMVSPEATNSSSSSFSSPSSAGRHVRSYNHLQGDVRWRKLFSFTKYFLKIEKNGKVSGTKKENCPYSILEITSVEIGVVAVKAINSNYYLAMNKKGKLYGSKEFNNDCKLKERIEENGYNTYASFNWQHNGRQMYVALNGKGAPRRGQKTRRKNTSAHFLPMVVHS
Sequence of Left-right determination factor 2 (Homo sapiens) (O00292 whole entry, looked up): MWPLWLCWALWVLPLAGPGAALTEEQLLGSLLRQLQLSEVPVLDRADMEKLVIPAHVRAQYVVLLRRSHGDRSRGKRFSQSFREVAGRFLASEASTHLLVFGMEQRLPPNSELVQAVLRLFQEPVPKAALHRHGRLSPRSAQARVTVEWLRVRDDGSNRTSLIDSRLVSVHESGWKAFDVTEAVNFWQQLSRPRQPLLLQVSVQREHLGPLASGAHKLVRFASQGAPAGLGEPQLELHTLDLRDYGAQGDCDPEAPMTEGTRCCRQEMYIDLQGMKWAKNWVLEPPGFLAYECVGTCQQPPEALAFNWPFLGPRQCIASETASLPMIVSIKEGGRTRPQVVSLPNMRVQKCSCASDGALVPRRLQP
Sequence of Torsin-1A-interacting protein 1 (Homo sapiens) (Q5JTV8 whole entry, looked up): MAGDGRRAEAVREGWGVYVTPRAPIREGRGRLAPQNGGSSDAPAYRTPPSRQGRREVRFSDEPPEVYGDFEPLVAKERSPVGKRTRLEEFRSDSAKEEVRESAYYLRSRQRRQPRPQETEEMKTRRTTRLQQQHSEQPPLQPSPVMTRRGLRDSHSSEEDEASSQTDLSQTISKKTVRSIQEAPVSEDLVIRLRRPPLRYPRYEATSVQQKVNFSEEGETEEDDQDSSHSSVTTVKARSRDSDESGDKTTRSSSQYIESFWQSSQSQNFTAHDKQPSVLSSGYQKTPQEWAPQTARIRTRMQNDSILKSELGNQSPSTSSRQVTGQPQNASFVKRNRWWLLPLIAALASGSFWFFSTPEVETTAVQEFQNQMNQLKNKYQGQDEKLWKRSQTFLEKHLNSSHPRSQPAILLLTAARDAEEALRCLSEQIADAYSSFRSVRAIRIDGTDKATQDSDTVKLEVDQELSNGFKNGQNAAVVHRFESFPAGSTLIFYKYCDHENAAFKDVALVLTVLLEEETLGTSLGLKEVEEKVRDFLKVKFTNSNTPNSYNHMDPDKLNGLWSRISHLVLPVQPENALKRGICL
Sequence of Follistatin-related protein 3 (Homo sapiens) (O95633 whole entry, looked up): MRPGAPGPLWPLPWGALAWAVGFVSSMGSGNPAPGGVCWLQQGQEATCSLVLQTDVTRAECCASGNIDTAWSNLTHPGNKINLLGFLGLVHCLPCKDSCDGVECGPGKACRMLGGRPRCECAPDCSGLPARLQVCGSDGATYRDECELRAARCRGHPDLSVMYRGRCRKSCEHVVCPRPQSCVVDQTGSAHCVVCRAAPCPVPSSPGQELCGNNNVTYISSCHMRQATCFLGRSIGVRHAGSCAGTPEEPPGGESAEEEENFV
Sequence of Epidermal growth factor receptor (Homo sapiens) (P00533 whole entry, looked up): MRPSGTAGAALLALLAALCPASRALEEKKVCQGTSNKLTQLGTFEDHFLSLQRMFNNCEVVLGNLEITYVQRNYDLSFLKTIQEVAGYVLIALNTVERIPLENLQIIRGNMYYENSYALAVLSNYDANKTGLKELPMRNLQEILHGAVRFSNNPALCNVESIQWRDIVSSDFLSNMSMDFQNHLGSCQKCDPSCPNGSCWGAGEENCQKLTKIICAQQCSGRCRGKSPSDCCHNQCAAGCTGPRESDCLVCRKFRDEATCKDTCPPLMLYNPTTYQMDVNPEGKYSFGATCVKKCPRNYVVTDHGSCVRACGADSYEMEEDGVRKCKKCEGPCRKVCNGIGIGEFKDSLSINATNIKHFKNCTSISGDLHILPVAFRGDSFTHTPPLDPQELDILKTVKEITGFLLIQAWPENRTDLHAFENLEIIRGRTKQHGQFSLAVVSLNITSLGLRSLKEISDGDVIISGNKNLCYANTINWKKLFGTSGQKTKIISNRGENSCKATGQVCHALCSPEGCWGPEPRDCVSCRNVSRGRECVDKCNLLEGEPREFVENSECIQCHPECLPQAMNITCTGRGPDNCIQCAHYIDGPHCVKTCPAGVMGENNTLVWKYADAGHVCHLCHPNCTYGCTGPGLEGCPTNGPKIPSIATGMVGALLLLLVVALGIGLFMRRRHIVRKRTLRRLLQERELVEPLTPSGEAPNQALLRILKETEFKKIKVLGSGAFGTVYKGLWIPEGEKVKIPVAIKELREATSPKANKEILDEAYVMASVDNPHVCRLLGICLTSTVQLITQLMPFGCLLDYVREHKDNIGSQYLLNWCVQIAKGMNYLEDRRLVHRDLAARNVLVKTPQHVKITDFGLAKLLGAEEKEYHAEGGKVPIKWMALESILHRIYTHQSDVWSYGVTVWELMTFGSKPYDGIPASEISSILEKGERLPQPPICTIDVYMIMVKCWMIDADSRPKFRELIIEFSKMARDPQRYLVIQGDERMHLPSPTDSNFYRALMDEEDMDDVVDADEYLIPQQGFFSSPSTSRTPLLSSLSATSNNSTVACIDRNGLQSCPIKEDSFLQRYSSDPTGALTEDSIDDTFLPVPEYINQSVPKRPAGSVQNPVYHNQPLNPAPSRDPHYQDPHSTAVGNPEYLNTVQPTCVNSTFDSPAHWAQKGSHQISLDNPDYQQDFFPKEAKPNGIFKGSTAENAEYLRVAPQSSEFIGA
Sequence of Dickkopf-related protein 1 (Homo sapiens) (O94907 whole entry, looked up): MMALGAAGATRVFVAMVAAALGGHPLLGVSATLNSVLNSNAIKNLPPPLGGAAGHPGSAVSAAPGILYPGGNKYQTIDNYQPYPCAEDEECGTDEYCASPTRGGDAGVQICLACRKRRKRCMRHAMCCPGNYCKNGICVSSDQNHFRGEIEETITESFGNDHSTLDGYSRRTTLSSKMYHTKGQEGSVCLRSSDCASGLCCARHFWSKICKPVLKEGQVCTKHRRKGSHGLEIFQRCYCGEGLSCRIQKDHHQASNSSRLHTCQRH

Compound | composite z-score [1] | composite z-score [2] | composite z-score [3] | z-score [4] | composite z-score [5] | composite z-score [6] | composite z-score [7] | composite z-score [8] | composite z-score [9] | composite z-score [10] | composite z-score [11] | z-score [12] | composite z-score [13] | composite z-score [14] | composite z-score [15] | composite z-score [16] | composite z-score [17] | composite z-score [18] | composite z-score [19] | composite z-score [20]
CC(C)C(=C=CC[C@@H](O)c1ccccc1OCCO)C[C@@H](O)c1cc(Cl)cc(Cl)c1O | 0.665 | -0.102 | -0.555 | -1.59 (inactive) | 1.46 | 1.13 | 0.472 | 1.16 | 0.741 | 0.169 | 1.48 | -3.27 | 0.744 | 0.341 | -0.538 | -0.0735 | -0.153 | 0.432 | -0.197 | 1.54
C[C@H]1NC(=O)C([C@@H](C)OCc2ccccc2)NC(=O)[C@@]23C(=O)N[C@@H](Cc4ccccc4)C2[C@H](C)[C@@]2(C)O[C@H]2C3/C=C/C/C=C\CNC1=O (stereo not given in full) | 0.0032 | -0.333 | -0.603 | 0.219 (inactive) | 0.699 | -0.3 | 0.281 | 0.511 | 0.722 | 1.43 | -0.037 | -1.52 | 0.39 | -0.553 | -0.854 | -0.213 | -0.0553 | -0.0602 | -0.0194 | 0.21
[N-]=[N+]=NCc1ccccc1C[C@]1(C(=O)N2CCOCC2)N=C(c2ccc(OCCCO)cc2)O[C@H]1c1ccccc1CN=[N+]=[N-] | 1.33 | 1.42 | 1.39 | -1.2 (inactive) | 1.39 | 0.935 | -0.134 | 0.217 | -0.275 | 1.43 | 0.344 | -2.48 | -0.0716 | 2.49 | 1.28 | 0.653 | 0.564 | 0.967 | 2.79 | 2.74
CN(C)CCCC[C@@H]1NC(=O)[C@@H]2C[C@H](C(=O)NCCCCCCNC(=O)CS)[C@H](c3cccc(OCCO)c3)N2C1=O | 1.59 | 0.0307 | 0.358 | -0.162 (inactive) | 0.419 | 0.842 | -0.247 | -0.0613 | 0.735 | -0.0529 | -0.275 | -0.149 | 0.0929 | -0.172 | -0.221 | -0.0478 | -0.209 | -0.103 | 0.947 | 0.0727
C=CCC(OC(C)=O)[C@@H]1[C@@H](N(Cc2ccc(-c3cccc(C(F)(F)F)c3)o2)C(=O)Cc2ccc(F)cc2)c2cc(OCCCO)ccc2N1C(=O)c1ccc2ccccc2c1 (stereo not given in full) | 0.819 | -0.185 | 0.429 | -0.182 (inactive) | -0.701 | -1.87 | -0.659 | 0.199 | -0.0392 | 1.08 | -1.18 | -0.735 | -0.72 | -0.681 | -0.214 | -0.0548 | -0.221 | -0.624 | 0.0175 | -0.318
CN(C)C(=O)[C@]1(Cc2ccccc2CN=[N+]=[N-])N=C(c2ccc(OCCCO)cc2)O[C@@H]1c1ccccc1N=[N+]=[N-] | 1.18 | 0.805 | 0.884 | -1.27 (inactive) | 0.939 | 0.631 | -0.205 | 0.264 | -0.0994 | 0.814 | 1.44 | -1.6 | -0.472 | 1.71 | 0.422 | -0.0161 | 0.0639 | 0.526 | 0.609 | 1.14
CCCCC(=C=CC[C@H](O)c1ccc(OCCO)cc1)C[C@H](O)c1ccccn1 | 0.856 | -0.0313 | -0.112 | 0.107 (inactive) | 1.35 | 0.583 | -0.229 | 0.416 | 0.215 | 0.669 | 1.31 | -0.028 | 0.295 | 0.587 | -0.758 | -0.0758 | -0.0011 | 0.253 | 0.875 | 0.634
COc1ccc([Si](C)(C)[C@H]2[C@H](CCO)O[C@@]3(C(=O)N(Cc4ccccc4)c4ccc(N(C=O)c5ccccc5)cc43)[C@@H]2C)cc1 | 0.638 | 0.0036 | -0.19 | -0.663 (inactive) | 0.651 | -0.273 | 0.0677 | 0.618 | 0.167 | 0.2 | 1.21 | -4.6 | 0.274 | 1.1 | 0.444 | -0.0512 | -0.0769 | -0.352 | 0.431 | 0.0701
CCCCN1CC=CC23O[C@@H]4C=CCOC(=O)[C@@H]4[C@H]2C(=O)N(CCO)[C@@H]3C1=O (stereo not given in full) | 1.58 | 0.125 | 0.537 | 0.499 (inactive) | -1.25 | -0.641 | -1.54 | -1.24 | -1.58 | -0.112 | -0.718 | 0.407 | -2.32 | -0.483 | 0.856 | -0.119 | 0.0893 | 0.643 | -0.401 | -1.48
COc1ccc(C#Cc2ccc3c(c2)[C@]2(C(=O)N3)[C@H](C(=O)Nc3nc4ccccc4s3)[C@H]3C(=O)O[C@H](c4ccccc4)[C@H](c4ccccc4)N3[C@@H]2c2ccc(OCCO)cc2)cc1 | 0.937 | 0.72 | 0.766 | -0.126 (inactive) | 1.17 | 1.3 | 0.209 | 1.13 | 0.629 | -0.37 | 0.801 | -2.03 | 0.651 | 2.19 | 0.915 | 0.0377 | 0.337 | 0.302 | 2.08 | 1.75
CCN(CC)c1ccc(N2CC=CC34O[C@@H]5C=CCOC(=O)[C@@H]5[C@H]3C(=O)N(CCCO)[C@@H]4C2=O)cc1 (stereo not given in full) | 0.481 | -0.464 | 0.0573 | -1.6 (inactive) | -0.946 | -1.11 | -0.853 | -0.69 | -0.901 | 1.65 | 0.295 | -0.427 | -0.934 | -1 | 0.319 | -0.124 | 0.258 | 0.223 | 0.0016 | -1.57
